Test results from PubChem BioAssay (NCATS).
Inconclusive results are not listed. Active and inactive are the calls of the source. Calls follow the shape of the dose curve; as a rule, active = well fitted inhibition curve with a large enough effect; inconclusive = small, poorly fitted or top-dose-only effect; inactive = flat fitted curve, though single readings scatter.

tested on: CRL-7250; experiment: qHTS assay to identify novel small-molecules to repurpose for Merkel cell carcinoma treatment (AID 1296009); details: MCC and control cell lines, CellTiter-Glo viability, 72 h; at 44.8 µM (top of the series) unless noted; also: nearly all actives have a fitted effect of over 60% in size
Procedure, shortened: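 Cell viability measured by CellTiter-Glo following 72 hr compound treatment at 37 degree celsius, with NPC and MIPE libraries tested in 8- and 11-point concentration series.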

| SMILES | outcome |
| --- | --- |
| Clc1ccc(C(Cn2ccnc2)OCc2ccc(Sc3ccccc3)cc2)c(Cl)c1 (configuration not stated) | inactive |
| CCCCCCCCCCCCOS(=O)(=O)O | inactive |
| C1CCN2C[C@@H]3C[C@@H](CN4CCCC[C@@H]34)[C@H]2C1 | inactive |
| CCCC(=O)OC[C@@H](OC(=O)CCC)[C@@H](OC(=O)CCC)[C@H](Cn1c2nc(=O)[nH]c(=O)c-2nc2cc(C)c(C)cc21)OC(=O)CCC | inactive |
| CN1CCOC(c2ccccc2)c2ccccc2C1 (configuration not stated) | inactive |
| OC(C#CCN1CCCC1)(c1ccccc1)c1ccccc1 | inactive |
| CCCCCCCCCCCCCCCCCCOCC(O)CO (configuration not stated) | inactive |
| N[C@@H](Cc1c[nH]c2ccc(O)cc12)C(=O)O | inactive |
| CN(C)CCCOC1(Cc2ccccc2)CCCCCC1 | inactive |
| CC(C)OC(=O)C(C(=O)OC(C)C)=C1SC=CS1 | inactive |
| Cc1cc(C(C)(C)C)c(O)c(C)c1CC1=NCCN1 | inactive |
| O=C1[C@H]2CCCC[C@H]2C(=O)N1CCCCN1CCN(c2nsc3ccccc23)CC1 | inactive |
| COc1ccc(C(Cl)=C(c2ccc(OC)cc2)c2ccc(OC)cc2)cc1 | inactive |
| C(=C\c1ccccc1)/CN1CCN(C(c2ccccc2)c2ccccc2)CC1 | inactive |
| CC1(C)CO[C@@H](CC(=O)O)CN1 | inactive |
| N#Cc1cc(NC(=O)C(=O)O)c(Cl)c(NC(=O)C(=O)O)c1 | inactive |
| CCCCCCCCCCCCCCCCC(C(=O)O)C(O)(CC(=O)O)C(=O)O (configuration not stated) | inactive |
| Cc1[nH]c(=O)c(C#N)cc1-c1ccc2nccn2c1 | inactive |
| CC(=O)SC[C@@H](Cc1ccccc1)C(=O)NCC(=O)OCc1ccccc1 | inactive |

| SMILES | outcome |
| --- | --- |
| CCC(CN)=C(c1ccccc1)c1ccccc1 | inactive |
| Cl/C(=C\n1cncn1)c1ccc(Cl)cc1Cl | inactive |
| CC[N+](CC)(CC)CCOC(=O)C(C1CCCC1)C1CCCC1 | inactive |
| NC(CSCC(=O)O)C(=O)O (configuration not stated) | inactive |
| CN(C)C/C=C(/c1ccc(Br)cc1)c1cccnc1 | inactive |
| CN1CCC(OC(c2ccccc2)c2ccccc2)CC1 | inactive |
| CC1(C)OC(=O)Nc2ccc(Br)cc21 | inactive |
| CCOC(=O)[C@H](CCc1ccccc1)N[C@@H](C)C(=O)N1C(=O)N(C)C[C@H]1C(=O)O | inactive |
| CCCCOc1cc(C(=O)OCCN(CC)CC)ccc1N | inactive |
| O=C(O)CN(CCOCCOCCN(CC(=O)O)CC(=O)O)CC(=O)O | inactive [at 0.588 µM] |
| Cc1nc2sccn2c(=O)c1CCN1CCC(=C(c2ccc(F)cc2)c2ccc(F)cc2)CC1 | inactive |
| CCOC(=O)OC(C)OC1=C(C(=O)Nc2ccccn2)N(C)S(=O)(=O)c2ccccc21 (configuration not stated) | inactive |
| O=C(O)c1cn(C2CC2)c2cc(Cl)c(F)cc2c1=O | inactive |
| NCCc1cnc[nH]1 | inactive |
| CCC(C)(C)c1ccc(CC(C)CN2C[C@@H](C)O[C@@H](C)C2)cc1 (some centres not stated) | inactive |
| COC1=C(OC)C(=O)C(CCCCCCCCCCO)=C(C)C1=O | inactive |
| Clc1ccc(C(Cn2ccnc2)OCc2ccsc2Cl)c(Cl)c1 (configuration not stated) | inactive |
| Nc1c2c(nc3c1CCC3)CCCC2 | inactive |
